Test results taken from the OligoGym collection.

Each sequence was assayed against MMS22L (assay: pooled miR-30 sensor sort-seq; sequence = guide strand). Conditions: shRNA.
Further: reference of the scale not given here.

**Q.** TTGAGATTGACAACACACGATA was tested. Which sensor-assay potency score (higher = more potent) did it give?
**A.** -0.65

**Q.** With TTTGAGATTGACAACACACGAT as the sequence, how does the sensor-assay potency score (higher = more potent) read?
**A.** 0.337

**Q.** How did the sensor-assay potency score (higher = more potent) turn out when TATATTTTAATACTTCACCAAG was run?
**A.** -1.14

**Q.** For TTTATCGCAACAGCAAGTCTTC, which sensor-assay potency score (higher = more potent) is on record?
**A.** -0.217

**Q.** Which sensor-assay potency score (higher = more potent) does the source give for TAATCCACCAACTAAAACCTAA here?
**A.** -0.962

**Q.** How did the sensor-assay potency score (higher = more potent) turn out when TATCTTGCTACAACTTGAGGGC was run?
**A.** -0.184

**Q.** With TTCTTCTAGAATGACACCCTGA as the sequence, how does the sensor-assay potency score (higher = more potent) read?
**A.** 0.182

**Q.** With TTAAGTAGTTTATTCAACCAGT as the sequence, how does the sensor-assay potency score (higher = more potent) read?
**A.** -0.299

**Q.** Which sensor-assay potency score (higher = more potent) does the source give for TAATCTTGTCAGTTTGACCAAC here?
**A.** -0.606

**Q.** TTGCTGACAACATAGGTGCAGG was tested. Which sensor-assay potency score (higher = more potent) did it give?
**A.** -1.03

**Q.** For TTTTTTAACAACTTTTGCCAGA, which sensor-assay potency score (higher = more potent) is on record?
**A.** -0.793

**Q.** With TTCTTGAACACCATCAATGTAT as the sequence, how does the sensor-assay potency score (higher = more potent) read?
**A.** -0.0869
